PubChem BioAssay (Tox21)
The source made the active and inactive calls. Calls follow the shape of the dose curve; as a rule, active = well fitted curve in the direction sought with a large enough effect in the repeat runs; inconclusive = weak or mixed curves; inactive = flat fitted curve, though single readings scatter.

Assay: qHTS assay to test for compound auto fluorescence at 535 nm (green) in HepG2 cell free culture (AID 720686)
Settings: Cell-free medium, green autofluorescence 485/535 nm; series mostly up to 91.3 µM
Source text: U.S. Tox21 Program National Center for Advancing Translational Sciences [NCATS] NIH Chemical Genomics Center [NCGC] U.S. Environmental Protection Agency [EPA] National Institutes of Environmental Health Sciences [NIEHS] National Toxicology Program [NTP] U.S. Food and Drug Administration [FDA] Tox21 Assay Overview: Compound auto fluorescence often interferes with screening of the compound library against various biological targets and signaling pathways. Some of these compounds may have fluorophoric properties. Such properties may interfere with the assay outputs resulting in false positives and/or negatives. To decrease such complications and ensure the compound activities are relevant in terms of biological response, the Tox21 10K compound library was screened for auto fluorescence. From the fluorophores used as reporter signals in our screening assays, the auto fluorescence equivalencies of compounds against three fluorophores have been evaluated: Triamterene, Fluorescein and Rose Bengal sodium for blue, green and red fluorescence, respectively. The fluorescence intensities were measured using Excitation/Emission wavelengths at 405/460nm, 485/535nm and 540/590nm for blue, green and red labels, respectively. This assay includes the green fluorescence data.
Tox21 Assay Protocol Summary: 5 uL of culture medium (MEM containing 10% FBS) per well was dispensed into black wall/clear bottom 1536-well plates using a Multidrop Combi Dispenser (ThermoFisher Scientific, Waltham, MA). After 23 nL compound or DMSO vehicle was transferred into assay plate by a pintool work station (Kalypsys, San Diego, CA), fluorescence intensities in the assay plates were measured by an Envision (PerkinElmer, Shelton, CT) plate reader using three labels for measuring blue, green and red fluorescence at […] 460, 535 and 590nm respectively.
In the case of `CCCCOC(=O)c1ccc(N)cc1`, the outcome is reported as “inactive”.
With `CC(=O)OCCOC(C)=O` the outcome was “inactive”.
For `CCO[Si](CCCN)(OCC)OCC`, the outcome was “inactive”.
With `O=S(=O)(O)c1ccc(N=Nc2c(O)ccc3cc(S(=O)(=O)O)ccc23)cc1` the outcome was “inactive”.
For `CC(C)CC(=O)CC(C)CC(C)C` (stereo not given), the outcome was “inactive”.
In the case of `CN1C(=O)CC[C@H]1c1cccnc1`, the outcome is reported as “inactive”.
With `OCc1cccc(Oc2ccccc2)c1` the outcome was “inactive”.
With `O=C(O)c1ccc(C(=O)O)c(C(=O)O)c1` the outcome was “inactive”.
With `CC(=O)OC1CC(C)OC(C)O1` (stereo not given) the outcome was “inactive”.
With `C=C(C)CNCC` the outcome was “inactive”.
For `NCCCCCCN`, the outcome was “inactive”.
For `Clc1ccccn1`, the outcome was “inactive”.
With `NCCN1CCNCC1` the outcome was “inactive”.
In the case of `CC(C)OC(=O)COc1ccc(Cl)cc1Cl`, the outcome is reported as “inactive”.
For `O=c1[nH]cnc2[nH]ncc12`, the outcome was “inactive”.
In the case of `O=C(O)c1ccccc1C(=O)O`, the outcome is reported as “inactive”.
With `CC(C)CCCCCCCOC(=O)CCCCC(=O)OCCCCCCCC(C)C` the outcome was “inactive”.
In the case of `O=C1CCCC1`, the outcome is reported as “inactive”.
For `N[C@H](Cc1c[nH]c2ccccc12)C(=O)O`, the outcome was “inactive”.
For `CC(=O)CCC=C(C)C`, the outcome was “inactive”.
With `COc1ccc(C)cc1N` the outcome was “inactive”.
For `CCCCCCCCCCCCCCCCO`, the outcome was “inactive”.
In the case of `Brc1ccc(Br)c(Br)c1`, the outcome is reported as “inactive”.
For `C=C(C)[C@H]1CC=C(C)C(=O)C1`, the outcome was “inactive”.
For `CCOCCOCCOCCO`, the outcome was “inactive”.
For `O=C(O)Cn1c(=O)n(Cc2ccc(Br)cc2F)c(=O)c2ccc(Cl)cc21`, the outcome was “inactive”.
With `Cc1ccc([N+](=O)[O-])cc1S(=O)(=O)O` the outcome was “inactive”.
With `Cc1ccc2ncccc2c1` the outcome was “inactive”.
With `CCCCC(C=O)CC` (stereo not given) the outcome was “inactive”.
In the case of `C=CCc1ccc(OC)c(OC)c1`, the outcome is reported as “inactive”.
With `CCNc1ccccc1` the outcome was “inactive”.
In the case of `CN(C)c1ccc(Cc2ccc(N(C)C)cc2)cc1`, the outcome is reported as “inactive”.
In the case of `O=C(O)c1cc2ccccc2cc1O`, the outcome is reported as “inactive”.
For `c1ccc2c(c1)Cc1ccccc1-2`, the outcome was “inactive”.
With `O=[N+]([O-])c1ccc2nc[nH]c2c1` the outcome was “inactive”.
In the case of `N#Cc1ccccc1`, the outcome is reported as “inactive”.
With `OC1C(O)C(O)C(O)C(O)C1O` (stereo not given) the outcome was “inactive”.
In the case of `COc1ccccc1OCC(O)CO` (stereo not given), the outcome is reported as “inactive”.
With `CSc1ccc(Cl)cc1` the outcome was “inactive”.
With `COc1ccc([N+](=O)[O-])cc1N` the outcome was “inactive”.
